High-throughput results (PubChem)
CYP2C19 inh = blocks human cytochrome P450 2C19; P33261; CYP2C19 Supersomes, luciferin-H EGE luminescence, 30 min; inhibition, % at 5 µM; 96,000 tested, 21% active;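 active = CYP2C19 inhibition above a set limit at 5 µM in the primary screen, cut at about 50% in these data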;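 also: plate controls were negative control wells for no effect and 2.5 mM tranylcypromine positive control for full effect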
CYP2C9 inhib = human CYP2C9 inhibition. inhibition, % at 5 µM. 96,000 tested, 20% active. AID 777. P11712. CYP2C9 Supersomes, luciferin-H conversion, luminescence;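 active = blocking of liver enzyme CYP2C9 beyond about 50% at 5 µM, limit read from the data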
sEH activator = soluble epoxide hydrolase (human) activation; P34913; purified human sEH enzymatic activity, activator screen; activation, % at 2 µM; 91,000 tested, 0.04% active; AID 717; in the data active = activation above about 37%
sEH inhibitor = soluble epoxide hydrolase (human) inhibition. recombinant human sEH enzymatic activity assay. inhibition, % at 2 µM. 91,000 tested, 0.34% active; in the data active = inhibition above about 80%
CYP2C19 activ = increases human CYP2C19 enzyme activity; 96,000 tested, under 10 active; P33261; AID 1025; recombinant CYP2C19, luciferin-H EGE luminescence; hits give high values; 0 = fully inhibited enzyme, 1 = untreated enzyme; activation factor at 5 µM;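 active = activation factor of at least 2 at 5 µM in the primary screen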;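 also: 0 = wells with 2.5 mM tranylcypromine and 1 = vehicle-only wells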
CYP2C9 activ = activators of human CYP2C9. P11712. activation factor at 5 µM. AID 1024. recombinant CYP2C9, luciferin-H conversion, luminescence; hits give high values; factor 1 = untreated enzyme, 0 = blocked. 96,000 tested, 1.4% active;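 active = activation factor of 2 or more for CYP2C9 at a 5 µM dose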;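 also: 0 = sulfaphenazole-blocked wells and 1 = vehicle-only wells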
* = called active by the depositor; / = no result shown. Sampled rows, rich in hits. Any-hit rate of the full collection: about 27%.

SMILES	CYP2C19 inh	CYP2C9 inhib	sEH activator	sEH inhibitor	CYP2C19 activ	CYP2C9 activ
CSc1ccccc1NC(=O)c1ccccc1N(Cc1ccccc1)S(C)(=O)=O	43	59*	4	-3	0.6	0.4
O=C(OCc1c(Cl)cccc1Cl)c1ccccn1	5	-14	-9	9	0.9	1.1
N#Cc1c(N2CCN(C(=O)c3ccccc3)CC2)nc(-c2ccccc2)c2c1CCCC2	62*	72*	3	-3	0.4	0.3
O=C(Cn1cnnn1)Nc1ccccc1Cc1ccccc1	/	/	0	2	/	/
Cc1cc(N2CCCC2)nc(SCC(=O)c2ccccc2)n1	/	/	2	1	/	/
CC12CCC(C(=O)Nc3ccccc3Br)(C/C1=N\O)C2(C)C (stereo unspecified)	3	-18	0	1	1	1.2
O=C(Nc1nccs1)c1ccc(S(=O)(=O)NCc2cccs2)cc1	36	70*	-8	8	0.6	0.3
CCOc1ccc(N(CC(=O)Nc2ccc3c(c2)OCCO3)S(=O)(=O)c2c(C)noc2C)cc1	0	8	/	/	1	0.9
Cc1cccc(N2C(=O)CC(Sc3nnc(C)s3)C2=O)c1 (stereo unspecified)	/	/	8	-2	/	/
CC1=C(C(=O)Nc2ccccc2C)C(c2ccc(C)o2)C2=C(CCCC2=O)N1 (stereo unspecified)	69*	57*	/	/	0.3	0.4
CCOc1cc(/C=C2\N=C(SC)SC2=O)cc([N+](=O)[O-])c1OC(C)=O	-2	71*	10	-9	1	0.3
CCN(CC)S(=O)(=O)c1ccc2nc(SC)sc2c1	78*	33	0	-2	0.2	0.7
O=C1Nc2ccc(NS(=O)(=O)c3cccs3)c3cccc1c23	89*	89*	2	-2	0.1	0.1
COC(=O)c1cc(Br)ccc1OC(=O)c1cccnc1	12	23	-2	2	0.9	0.8
COC(=O)c1c(NC(=O)CN2CCN(Cc3ccc4c(c3)OCO4)CC2)sc(C)c1C	50*	71*	/	/	0.5	0.3
N#CC1=C(N)C(C#N)(C#N)C(c2cccnc2)C2CC(c3ccccc3)CC=C12 (stereo unspecified)	20	64*	4	-4	0.8	0.4
COc1cccc(C(=O)OCCN2C(=O)c3ccccc3C2=O)c1OC	90*	35	2	-2	0.1	0.7
O=C(NC1CCCC1)C(c1ccc(O)cc1)N(CC1CCCO1)C(=O)C1COc2ccccc2O1 (stereo unspecified)	56*	70*	6	-6	0.4	0.3
Cc1cccc(OCC(=O)NCc2ccncc2)c1C	74*	55*	-13	12	0.3	0.4
CSCC[C@H](NC(=O)OC(C)(C)C)C(=O)N/N=C/c1c(C)[nH]c(=O)[nH]c1=O	15	10	-5	5	0.8	0.9
Cc1cnc(NC(=O)c2cc3c(C)nn(-c4ccccc4)c3s2)s1	56*	66*	-1	4	0.4	0.3
O=S(=O)(/C=C/c1ccccc1)N1CCN(c2ccccc2)CC1	30	-13	-7	7	0.7	1.1
CC(C)CC(=O)OCc1cn(-c2ccccc2)nn1	20	5	4	-7	0.8	0.9
Cc1ccc(S(=O)(=O)Cn2cnnn2)cc1	10	3	/	/	0.9	1
O=C(OC(C(=O)NCc1cccs1)c1ccccn1)c1cccs1 (stereo unspecified)	59*	23	0	3	0.4	0.8
CCOC(=O)Cn1c(=O)oc2cc(S(=O)(=O)Nc3ccc(F)cc3)ccc21	38	58*	-7	6	0.6	0.4
COc1ccccc1NC(=O)CSc1nnc(-c2ccccn2)n1Cc1ccco1	38	77*	-5	6	0.6	0.2
N#Cc1c(-c2ccccc2)ccn(Cc2ccccc2Cl)c1=O	54*	44	1	-3	0.5	0.6
O=C(CN(Cc1cccs1)C(=O)CNS(=O)(=O)c1ccc(F)cc1)NCc1ccco1	58*	22	9	-12	0.4	0.8
CCOC(=O)N1CCN(C(=O)CSc2nc3ccccc3c(=O)n2-c2ccccc2)CC1	56*	98*	7	-7	0.4	0
